Bioassay records (PubChem)
The list is not random: actives were taken first. Their share in the collection is about 32%.
CYP2C19 act = activators of human cytochrome P450 2C19; recombinant CYP2C19, luciferin-H EGE luminescence; stronger effect = higher value; 0 = fully inhibited enzyme, 1 = untreated enzyme; P33261; 96,000 tested, under 10 active; activation factor at 5 µM; AID 1025;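 active means activation factor of at least 2 at 5 µM in the primary screen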
Target sequence (P33261 whole entry, looked up): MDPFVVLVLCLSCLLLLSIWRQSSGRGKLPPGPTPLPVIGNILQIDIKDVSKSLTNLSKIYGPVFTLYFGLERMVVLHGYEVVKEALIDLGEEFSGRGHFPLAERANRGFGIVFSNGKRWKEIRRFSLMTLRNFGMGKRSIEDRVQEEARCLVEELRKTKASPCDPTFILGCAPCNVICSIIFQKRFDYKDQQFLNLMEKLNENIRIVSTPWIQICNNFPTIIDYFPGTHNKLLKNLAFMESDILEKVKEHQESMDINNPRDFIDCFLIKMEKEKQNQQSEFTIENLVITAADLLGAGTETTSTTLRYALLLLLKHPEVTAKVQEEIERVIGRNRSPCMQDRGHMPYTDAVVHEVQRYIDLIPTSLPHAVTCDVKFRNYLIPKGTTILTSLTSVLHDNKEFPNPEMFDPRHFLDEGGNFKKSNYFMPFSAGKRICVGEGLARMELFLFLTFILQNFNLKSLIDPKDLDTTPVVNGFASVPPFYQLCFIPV
CYP2C19 inhib = inhibitors of human CYP2C19; P33261; actives 21% (n = 96,000); inhibition, % at 5 µM; AID 778; CYP2C19 Supersomes, luciferin-H EGE luminescence, 30 min;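 active means CYP2C19 inhibition above a set limit at 5 µM in the primary screen, cut at about 50% in these data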
PostGolgi ctrl = yeast control strain growth, post-Golgi counter-screen; efflux-deficient yeast background strain, growth absorbance A615, 16 h; actives 5% (n = 98,000); AID 738; inhibition, % at 10 µM
CYP2C9 activ = activators of human CYP2C9. P11712. recombinant CYP2C9, luciferin-H conversion, luminescence; stronger effect = higher value; factor 1 = untreated enzyme, 0 = blocked. activation factor at 5 µM. actives 1.4% (n = 96,000). AID 1024;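 active means activation factor of 2 or more for CYP2C9 at a 5 µM dose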
CYP2C9 inh = inhibitors of human CYP2C9. P11712. CYP2C9 Supersomes, luciferin-H conversion, luminescence. inhibition, % at 5 µM. actives 20% (n = 96,000). AID 777;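 active means blocking of liver enzyme CYP2C9 beyond about 50% at 5 µM, limit read from the data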
PostGolgi yeast = growth inhibition of a yeast mutant, post-Golgi transport screen | post-Golgi transport phenotypic cell assay | inhibition, % at 10 µM | actives 0.9% (n = 98,000) | AID 739;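 further: yeast cells grown in 1536-well plates; yeast grown about 18 h at 30C before absorbance read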
Numbers stand for hits; i = inactive; nt = no result shown. Unless noted, no stated cut-off is given here; in the data, active means inhibition above about 30%; inactive means the rest.

SMILES | CYP2C19 act | CYP2C19 inhib | PostGolgi ctrl | CYP2C9 activ | CYP2C9 inh | PostGolgi yeast
CCc1ccccc1N1C(=O)C2CC=CCC2C1=O (stereo not given) | i | i | i | i | i | i
COc1ccccc1N(CN1CCCC1=O)C(=O)c1c(F)cccc1F | i | i | i | i | 76 | i
COc1ccc(C2CC(C(F)(F)F)n3nc(C(N)=O)c(Cl)c3N2)cc1OC (stereo not given) | i | i | i | i | 58 | i
CC(C)NS(=O)(=O)c1ccc(OCC(=O)Nc2ccccc2F)cc1 | i | i | i | i | i | i
Cc1cccc(NC(=O)c2sc(Cl)nc2-c2ccccc2)c1 | i | 91.0 | i | i | 54.1 | i
Cc1cccc(N(C)C(=O)CCS(=O)(=O)c2cccc3nonc23)c1 | i | 94.0 | i | i | i | i
Cn1nc(-c2ccccc2)c(-c2nc(-c3cccc(C(F)(F)F)c3)no2)c1Cl | i | i | i | i | i | i
C=CCN1C(=NC(=O)CCC)SC2CS(=O)(=O)CC21 (stereo not given) | i | i | i | i | i | i
O=C(CCS(=O)(=O)Cc1ccccc1)NCC1CCCO1 (stereo not given) | i | i | 34 | i | i | i
Nc1nc2ccccc2n1CCOc1ccccc1Cl | i | 56 | i | i | i | i
CCN(CC)C(=O)c1c2c(nc3ccccc13)-c1ccccc1CC2 | i | i | i | i | 65 | i
O=C(O)C1CC(=O)N(c2ccc(OCc3ccccc3)cc2)C1 (stereo not given) | i | i | i | i | i | i
Cc1cc(OCc2nn[nH]n2)c2c(-c3ccccc3)cc(=O)oc2c1 | i | i | i | i | 70.6 | i
COc1ccc(CC(=O)c2c(O)cc(O)cc2O)cc1OC | i | 77 | i | i | 88 | i
CCC(CC)c1nnc(NC(=O)Oc2ccccc2)s1 | i | i | i | i | 56 | i
CCOC(=O)c1c(CN2CCN(C)CC2)n(C)c2cc(Br)c(OC)cc12 | i | i | i | i | 56 | i
Cc1nn(-c2ccccc2)c(-c2ccccc2)c1C(=O)O | i | i | i | i | i | i
CCOC(=O)c1sc(NC(=O)CSc2nnc(Cc3ccccc3)o2)c(C#N)c1C | i | i | i | i | 90 | i
COc1ccc(C(=O)OCCN2C(=O)c3ccccc3C2=O)cc1 | i | 93 | i | i | 72 | i
Cc1cc(N2CCCCCC2)nc(-c2ccccc2O)n1 | i | i | 34 | i | i | i
CC(=O)N1CCc2cc(S(=O)(=O)NC(Cc3ccccc3)C(=O)NC3CCCCCC3)ccc21 (stereo not given) | i | i | i | i | 53.0 | i
CC(C)CCN1C(=O)c2ccc(C(=O)NCc3ccco3)cc2C1=O | i | i | i | i | i | i
CSc1ccc(S(=O)(=O)NCc2ccc(Cl)cc2Cl)cc1 | i | 85.9 | i | 2.4 | i | i
COc1ccc2[nH]c(O)c(NC(C)=O)c2c1 | i | i | i | i | 63 | i
Cc1nc(N(C)Cc2ccccc2)c2nnn(Cc3ccccc3)c2n1 | i | 100 | i | i | 98 | i
SMILES | CYP2C19 act | CYP2C19 inhib | PostGolgi ctrl | CYP2C9 activ | CYP2C9 inh | PostGolgi yeast
CCc1ccc(C(=O)NC(C(=O)O)C(C)C)cc1 (stereo not given) | i | i | i | i | i | i
CC1CCCC(C)N1C(=O)CN1C(=O)C(C)(C)Oc2ccc(C(=O)NC3CCCC3)cc21 (stereo not given) | i | i | i | i | i | i
CCC(C)NC(=O)c1ccccc1NC(=O)Nc1ccccc1 (stereo not given) | i | i | i | i | i | i
Cc1cc(NC(=O)Nc2cc(C)nn2-c2ccccc2)n(-c2ccccc2)n1 | i | i | i | i | i | i
CCCCNC(=O)C1c2ccccc2C(=O)N(c2ccc(OC)cc2)C1c1ccc(OC)cc1 (stereo not given) | i | i | i | i | i | i
COc1ccc(Oc2nnc(-c3ccccc3)cc2C#N)cc1 | i | i | i | i | i | i
Cc1nonc1OCCNC(=O)C12CC3CC(CC(C3)C1)C2 | i | i | i | i | i | i
CCOC(=O)C1CCN(c2ncnc3c2cnn3-c2ccccc2)CC1 | i | i | i | i | i | i
O=C1C=C(NCc2ccco2)CCC1 | i | i | i | i | i | i
CCCCCn1c(=O)[nH]c2c(c1=O)CCC2 | i | i | i | i | i | i
O=C(CCn1[nH]c(=O)c2ccccc2c1=O)NCCO | i | i | i | i | i | i
COC(=O)c1cccc(-n2nnnc2SCC(=O)Nc2cc(C)on2)c1 | i | 51 | i | i | 52 | i
COC(=O)c1sccc1-n1cccc1C(=O)NCc1ccccc1 | i | i | i | i | i | i
CC(=O)NCCn1ccc2ccccc21 | i | i | i | i | i | i
Cc1ccc(Nc2nc3nonc3nc2N(C)C)cc1 | i | i | i | i | i | i
C=C(C)CN(CC)C(=O)CSc1nc2ncc(Cl)cc2[nH]1 | i | 92 | i | i | i | i
CC1CCN(S(=O)(=O)c2ccc3c(c2)C(=NO)c2cc(S(=O)(=O)N4CCC(C)CC4)ccc2-3)CC1 | i | i | i | i | i | i
Cc1ccc(S(=O)(=O)n2cnc3cc([N+](=O)[O-])ccc32)c(C)c1C | i | i | i | i | i | i
COC(=O)COc1ccc(S(=O)(=O)Nc2cc(OC)ccc2OC)cc1 | i | 99 | i | i | i | i
COCCNC(=O)C1CCN(S(=O)(=O)c2ccccc2)CC1 | i | i | i | i | i | i
CCn1c(SCC(=O)NC(=O)NCc2ccco2)nc2sc(C)c(C)c2c1=O | i | i | i | i | i | i
CCCOC(=O)c1ccc(OC(=O)c2ccco2)cc1 | i | i | i | 2 | i | i
C/C=C/C(=O)Nc1ccccc1Br | i | i | i | i | i | i
C=CCNS(=O)(=O)c1ccc(OCC(=O)OC)cc1 | i | 70.4 | i | i | 70.7 | i
CC(c1ccccc1)n1c(-c2ccncc2)n[nH]c1=S (stereo not given) | i | 78 | i | i | 65 | i
c1cncc(-c2nnc(C3CCCCC3)o2)c1 | i | i | i | i | i | i
Cc1ccc(NC(=O)c2ccccc2O)cc1 | nt | nt | i | nt | nt | i
COc1ccc(NC(=O)CSc2nc3c(c(=O)n2-c2ccccc2)SCC3)c(OC)c1 | i | i | i | i | i | i
Nc1cc2c(cc1C(=O)c1ccccc1)OCCO2 | i | 51 | i | i | i | i
CC(C)OC(=O)c1nnn(-c2nonc2N)c1CSc1ccccn1 | i | 74 | 37 | i | 57 | i
